Counter-ions that a name gives are not always drawn. ± gives the standard deviation of the averaged measurements. Over roughly 1,800 compounds, “GFP- (p16Ink4a-) cell count relative to negative-control wells” has its median near 0.99; the lowest 2% begin near 0.5. The full list was thinned out, with the lowest values kept by preference.
The compounds below were run on mouse p16Ink4a+/- lung fibroblasts (INKBRITE, bleomycin-injured) (assay: GFP- (p16Ink4a-) cell count relative to negative-control wells (fold of vehicle); higher = more p16Ink4a- cells surviving). Settings: 1 µM; 3 days.
`CN1C(=O)CCS(=O)(=O)C1c1ccc(Cl)cc1` (stereo not given) [Chlomezanone, Chlormezanone] was tested, and the GFP- was 1.03. For `O=[N+]([O-])/C=C/c1ccc2c(c1)OCO2`, the GFP- was 1.03. `Cc1ccc(-n2nccn2)c(C(=O)N2CCN(c3nc4cc(Cl)ccc4o3)CC[C@H]2C)c1` [Suvorexant] gave a GFP- of 1.13. For `CC(C)NCC(O)c1ccccc1Cl` (stereo not given) [Clorprenaline], the GFP- was 1.02. `COc1ccc(C(=O)N2CCCC2=O)cc1` [Aniracetam] gave a GFP- of 0.968. For `CCOC(=O)c1cncn1C(C)c1ccccc1` (stereo not given) [Etomidate], the GFP- was 1.09. Compound `CNCC(=O)c1ccc(O)c(O)c1` [Adrenolone Hydrochloride] has a GFP- of 1.05. In the case of `CO[C@H]1CCC(O[C@H]2C[C@H]([C@]3(C)CC[C@]4(C[C@H](O)[C@@H](C)[C@@H]([C@@H](C)/C=C(\C)C(=O)[C@H](C)C[C@H](C)C(=O)O)O4)O3)O[C@]3(O[C@@H]([C@H]4O[C@@](O)(CO)[C@H](C)C[C@@H]4C)C[C@@H]3C)[C@@H]2C)O[C@@H]1C` (stereo not given in full) [Nanchangmycin], the GFP- is reported as 0.412. For `CCNC(=O)C[C@@H]1N=C(c2ccc(Cl)cc2)c2cc(OC)ccc2-n2c(C)nnc21`, the GFP- was 1.04 ± 0.19. Work on `CCN(CC)C(=O)c1ccc(C2=CC3(CCNCC3)Oc3cccc(O)c32)cc1` yielded a GFP- of 0.95. `C[C@@H]1[C@H](O)[C@@H](C)/C=C/C=C/CC/C=C/C=C/C=C/C=C/[C@H](O[C@H]2O[C@@H](C)[C@H](O)[C@@H](N)[C@H]2O)C[C@@H]2O[C@](O)(C[C@@H](O)[C@H](O)CC[C@@H](O)C[C@@H](O)C[C@@H](O)CC(=O)O[C@H]1C)C[C@H](O)[C@H]2C(=O)O` [Nystatin (Fungicidin)] showed a GFP- of 0.951. In the case of `CN1[C@@H]2CC[C@H]1C[C@@H](OC(=O)C(CO)c1ccccc1)C2` (stereo not given in full) [Atropine], the GFP- is reported as 0.843. Work on `CC[C@@H]1[C@@H](C)O[C@@](O)([C@@H](C)[C@H](O)[C@H](C)[C@H]2OC(=O)/C=C/C=C/[C@H](C)[C@H]([C@@H](C)[C@@H](O)[C@H](C)[C@@]3(O)C[C@@H](O[C@H]4C[C@H](O)[C@H](O)[C@H](C)O4)[C@H](CC)[C@@H](C)O3)OC(=O)/C=C/C=C/[C@H]2C)C[C@H]1O[C@H]1C[C@H](O)[C@H](O)[C@H](C)O1` [Elaiophylin] yielded a GFP- of 0.414. Work on `C/C(=C\c1csc(C)n1)[C@@H]1C[C@@H]2O[C@]2(C)CCC[C@H](C)[C@H](O)[C@@H](C)C(=O)C(C)(C)[C@@H](O)CC(=O)O1` [Epothilone B, Patupilone] yielded a GFP- of 1.03. Compound `CN(C)[C@@H]1C(=O)C(C(N)=O)=C(O)[C@@]2(O)C(O)=C3C(=O)c4c(O)cccc4[C@@](C)(O)[C@H]3C[C@@H]12` [Tetracycline] has a GFP- of 1.07. With `C[C@H]1CCC/C=C/[C@@H]2C[C@H](O)C[C@H]2[C@H](O)/C=C/C(=O)O1` [Brefeldin A] the GFP- was 0.4. `CCOc1ccccc1-n1c(C(C)N2CCN(C(=O)COc3ccc(Cl)cc3)CC2)nc2ccccc2c1=O` (stereo not given) [Erastin] was tested, and the GFP- was 0.31. In the case of `C[C@H]1CNCCc2ccc(Cl)cc21` [Lorcaserin], the GFP- is reported as 1.02. For `Cc1sc2c(c1C)C(c1ccc(Cl)cc1)=N[C@@H](CC(=O)Nc1ccc(O)cc1)c1nnc(C)n1-2`, the GFP- was 0.844 ± 0.048. `Oc1nc2ccc(Cl)cc2c(N[C@@H]2CN3CCC2CC3)c1-c1nc2ccccc2[nH]1` gave a GFP- of 0.944. For `O=C(O)CNC(=O)c1c(O)c2ccccc2n(Cc2ccccc2)c1=O`, the GFP- was 1.07 ± 0.046. Compound `CC(C)[C@]12O[C@H]1[C@@H]1O[C@]13[C@]1(O[C@H]1C[C@H]1C4=C(CC[C@@]13C)C(=O)OC4)[C@@H]2O` [Triptolide] has a GFP- of 0.366. With `C/C(=C\c1csc(C)n1)[C@@H]1C[C@@H]2O[C@@H]2CCC[C@H](C)[C@H](O)[C@@H](C)C(=O)C(C)(C)[C@@H](O)CC(=O)O1` [Epothilone A] the GFP- was 0.423. `C1=C2CCCN[C@H]2[C@@H]2C[C@H]1[C@H]1CCCCN1C2` [Aloperine] was tested, and the GFP- was 0.98. Compound `C/C=C(\C)C(=O)N[C@@H](c1ccccc1)[C@@H](O)C(=O)O[C@H]1C[C@@]2(O)[C@@H](OC(=O)c3ccccc3)[C@@H]3[C@]4(OC(C)=O)CO[C@@H]4C[C@H](O)[C@@]3(C)C(=O)[C@H](OC(C)=O)C(=C1C)C2(C)C` [Cephalomannine] has a GFP- of 0.683. `C=C1C[C@@H]2[C@H](CC[C@]3(C)C(=O)CC[C@@H]23)[C@@]2(C)C=CC(=O)C=C12` [Exemestane] showed a GFP- of 1.13. For `CCCN1CCO[C@H]2c3cc(O)ccc3OC[C@@H]21`, the GFP- was 1.04. Work on `CC(=O)Nc1ccc(OC[C@](C)(O)C(=O)Nc2ccc([N+](=O)[O-])c(C(F)(F)F)c2)cc1` [Andarine] yielded a GFP- of 1. Work on `C[C@@H]1CC[C@@]2(OC1)O[C@H]1C[C@H]3[C@@H]4CC=C5C[C@@H](O[C@@H]6O[C@H](CO)[C@@H](O[C@@H]7O[C@@H](C)[C@H](O)[C@@H](O)[C@H]7O)[C@H](O)[C@H]6O[C@@H]6O[C@@H](C)[C@H](O)[C@@H](O)[C@H]6O)CC[C@]5(C)[C@H]4CC[C@]3(C)[C@H]1[C@@H]2C` [Dioscin] yielded a GFP- of 1.03. `CCc1c(C(=O)C(N)=O)c2c(OCC(=O)O)cccc2n1Cc1ccccc1` [Varespladib] gave a GFP- of 1.27.

Source: the supplement of paper PMC11060735
